These results are taken from PubChem BioAssay (Tox21).

SMILES strings stand for the structures. Results filed as inconclusive are left out. A number with no mark means an inactive call. Active and inactive are the calls of the source. Calls come from the whole dose curve.
% is set by controls: 0 for no effect and ±100 for the full control effect.

Vitamin D3 receptor (Homo sapiens), sequence (P11473 whole entry, looked up): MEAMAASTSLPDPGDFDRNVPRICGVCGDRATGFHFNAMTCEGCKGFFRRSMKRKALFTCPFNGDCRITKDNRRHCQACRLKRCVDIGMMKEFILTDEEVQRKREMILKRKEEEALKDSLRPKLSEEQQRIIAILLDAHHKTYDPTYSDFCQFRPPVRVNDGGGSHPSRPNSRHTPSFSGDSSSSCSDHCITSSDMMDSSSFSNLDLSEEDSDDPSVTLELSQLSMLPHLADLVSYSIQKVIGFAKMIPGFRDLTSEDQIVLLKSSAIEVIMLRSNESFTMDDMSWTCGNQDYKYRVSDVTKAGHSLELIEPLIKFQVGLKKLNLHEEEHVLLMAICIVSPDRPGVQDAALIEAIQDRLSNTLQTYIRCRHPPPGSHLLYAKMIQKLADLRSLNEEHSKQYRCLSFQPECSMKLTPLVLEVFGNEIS

This assay has as its target Vitamin D3 receptor (Homo sapiens) (UniProt P11473). Nature of the assay: qHTS assay to identify small molecule agonists of the vitamin D receptor (VDR) signaling pathway (AID 743222). The note with it: HEK293T VDR-UAS-bla, beta-lactamase FRET ratio, 16 h; series mostly up to 63.5 µM; activation: at the top concentration. The source says:
National Center for Advancing Translational Sciences [NCATS]
NIH Chemical Genomics Center [NCGC]
U.S. Environmental Protection Agency [EPA]
National Institutes of Environmental Health Sciences [NIEHS]
National Toxicology Program [NTP]
U.S. Food and Drug Administration [FDA]
The vitamin D receptor (VDR), a member of nuclear hormone receptor superfamily, plays a critical role in calcium homeostasis and bone metabolism. It is also involved in cell differentiation and growth, and thrombogenicity.
Tox21 Assay Protocol Summary:
VDR-bla cells were dispensed at 2,000 cells/6 uL/well into black wall/clear-bottom 1536-well plates using a Multidrop Combi (Thermo Fisher Scientific, Waltham, MA) dispenser. After the assay plates were incubated at a 37C and 5% CO2 for 4 h, 23 nL of compounds dissolved in DMSO, positive controls or DMSO only was transferred to the assay plate by a Pintool station (Kalypsys, San Diego, CA). The plates were incubated at 37C and 5% CO2 for 16 h. After 1 uL of LiveBLAzerTM B/G FRET substrate was added using a Bioraptr Flying Reagent Dispenser (FRD) workstation (Beckman Coulter, Indianapolis, IN, USA), the plates were incubated at room temperature for 2 h, and fluorescence intensity was measured by an Envision plate reader (PerkinElmer, Shelton, CT).
Take `O=C(O)CCl`: the outcome was inactive.

For the compound `C[N+](C)(C)Cc1ccccc1`, the result was inactive.

For the compound `COCC(=O)N(c1c(C)cccc1C)C(C)C(=O)OC` (stereo not drawn), the result was inactive.

Turning to `Cc1cc(-c2ccc(N)c(C)c2)ccc1N`, the outcome was inactive.

In the case of `N#CS`, the result was inactive.

Take `CCCCCCCCCCCCCCCCn1cc[n+](C)c1`: the “activation” value is 3.26%.

For the compound `CCCCCCCCn1cc[n+](C)c1`, the outcome was inactive.

For the compound `C=CCOC(Cn1ccnc1)c1ccc(Cl)cc1Cl` (stereo not drawn), the outcome was inactive.

For `Nc1ccc(-c2ccc(N)cc2)cc1`, the outcome was inactive.

In the case of `C1CCC(NC2CCCCC2)CC1`, the outcome was inactive.

In the case of `CCNc1nc(Cl)nc(NCC)n1`, the result was inactive.

As to `O=C(O)C(Cl)(Cl)Cl`, the outcome was inactive.

For `Nc1ccc(-c2ccc(N)c(Cl)c2)cc1Cl`, the result was inactive.

With `Oc1ccccc1-c1ccccc1`, the result was inactive.

Regarding `CC(Cl)(Cl)C(=O)O`, the outcome was inactive.

Turning to `CC(=O)[O][Hg][c]1ccccc1`, the outcome was inactive.

As to `O=C(O)CC(O)(CC(=O)O)C(=O)O`, the outcome was inactive.

Regarding `O=P1(N(CCCl)CCCl)NCCCO1` (stereo not drawn), the result was inactive.

Regarding `O=C(O)COc1ccc(Cl)cc1Cl`, the result was inactive.

For `Nc1ccccc1`, the result was inactive.

Take `OCCOc1ccccc1`: the result was inactive.

Regarding `CC[N+](CC)(CC)CC`, the outcome was inactive.

In the case of `CCCC[N+]1(C)CCCCC1`, the result was inactive.

In the case of `Oc1cccc2cccnc12`, the “activation” value is 14.5%.

Turning to `COP(=O)(OC)C(O)C(Cl)(Cl)Cl` (stereo not drawn), the result was inactive.

As to `Cc1cc(Cl)ccc1OCC(=O)O`, the outcome was inactive.

For the compound `CNC`, the result was inactive.

For the compound `CCn1cc[n+](C)c1C`, the result was inactive.
